High-throughput results from PubChem BioAssay.
Eya2 inh: Eya2 (human) phosphatase inhibition; Potency, µM (titrated, usually from 76.9 µM), inactives show top-dose activity, negative = inhibition, actives largely listed as inhibitors; hit rate 0.006% among 330,000; O00167; recombinant Eya2, OMFP fluorescence dephosphorylation (OMFP is methylfluorescein phosphate); also: % is scaled to controls: 0 for no effect and ±100 for the full control effect
Target sequence (O00167 whole entry, looked up): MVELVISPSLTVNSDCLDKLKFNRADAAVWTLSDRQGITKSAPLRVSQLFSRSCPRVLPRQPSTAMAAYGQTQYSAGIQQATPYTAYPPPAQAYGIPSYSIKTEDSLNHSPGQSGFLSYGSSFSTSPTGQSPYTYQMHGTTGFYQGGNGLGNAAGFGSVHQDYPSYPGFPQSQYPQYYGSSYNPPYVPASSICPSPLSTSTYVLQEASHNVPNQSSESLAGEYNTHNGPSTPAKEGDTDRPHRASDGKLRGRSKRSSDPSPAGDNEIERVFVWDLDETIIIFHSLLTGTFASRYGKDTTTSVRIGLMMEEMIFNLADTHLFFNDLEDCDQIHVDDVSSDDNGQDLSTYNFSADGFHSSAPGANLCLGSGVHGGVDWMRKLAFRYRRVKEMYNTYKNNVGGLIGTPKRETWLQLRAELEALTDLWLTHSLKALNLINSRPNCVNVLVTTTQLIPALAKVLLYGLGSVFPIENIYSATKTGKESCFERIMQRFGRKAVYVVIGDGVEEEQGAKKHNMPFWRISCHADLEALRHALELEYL
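Eya2 protein (added as 0.2 uM solution) was preincubated with compound for 10 min at ambient temperature in 50 mM HEPES pH 7.5, 50 mM NaCl, 5 uM MgCl2, 0.05% BSA, 1 mM DTT. OMFP (added at 50 uM) then reacted 10 min; fluorescence read at 485/525 nm.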
AT treatment: candidate therapy for ataxia-telangiectasia. hit rate 0.19% among 320,000. F2112 A-T fibroblasts, KAP-1 phosphorylation AlphaLISA; neocarzinostatin DNA damage 30 min before lysis. AID 485349. Potency, µM (series often up to 57.5 µM), inactives show at the top dose activation, actives largely listed as activators; also: % of control where 0% means no effect; nearly all actives have a fitted effect of over 45% in size
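hTERT-immortalized A-T patient fibroblasts (F2112), 500 cells/well in OPTI-MEM, 1% FBS, got compounds for 60 min, then NCS for 30 min at 37C. Lysates were then assayed for phospho-KAP-1 by AlphaLISA (anti-pKAP1 donor, anti-KAP1 acceptor beads), 6 hr at 25C.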
N370S GC: inhibits or activates N370S mutant glucocerebrosidase | Potency, µM (highest dose often 59.4 µM), inactives show at the top dose activity change, negative = inhibition, hits mostly inhibitors | N370S GC spleen homogenate, 4MU-glucoside fluorescence | P04062 | hit rate 0.092% among 330,000 | AID 2101;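 also: 0% = full enzyme activity and -100% = no enzyme basal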
Mito fusion yeast: blocks mitochondrial division or promotes mitochondrial fusion; S. cerevisiae fusion-defective mutant growth rescue, CellTiterGlo 48 h; Potency, µM (titrated, usually from 46.1 µM), without a hit: at the highest dose growth rescue (activation), actives largely listed as activators; hit rate 0.23% among 320,000; also: % of control where 0% means no effect; nearly all actives have a fitted effect of over 45% in size
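S. cerevisiae fusion-defective temperature-sensitive mutants (e.g. fzo1-1, mgm1-5) grown 48 h at 37C in YPEG (ethanol/glycerol non-fermentable) medium with 23 nl compound per well; growth rescue read as CellTiterGlo luminescence.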
Active calls of the source: *; u = inconclusive; x = not tested or not shown; ! = repeats disagree; [ ] = remark or other dose. Most compounds without a hit are left out; they make up all but 0.47% or so of the library. Calls follow the shape of the dose curve; as a rule, active = well fitted curve in the direction sought with a large enough effect; inconclusive = small, poorly fitted or top-dose-only effect, or another doubt; inactive = no such curve, though single readings can be large; an effect the other way counts as inactive or inconclusive. Potency is read from the fitted curve at half-maximal effect.

SMILES	Eya2 inh	AT treatment	N370S GC	Mito fusion yeast
CCc1ccc(C(C(=O)NC(C)(C)CC)N(Cc2ccco2)C(=O)Cn2nnc3ccccc32)cc1 (stereo unspecified)	-6.9%	x	11.9%	3.4%
CC1=C(c2ccc(F)cc2)[N+](=O)C(C)(C)N1[O-]	3.3%	-1.7%	4.4%	12.6µM*
Cc1ccc(NC(=O)COC(=O)CNC(=O)c2ccc(C)s2)cc1	7.8%	1.3%	-3.3%	1.7%
CCOC(=O)c1c(-c2ccc(F)cc2)csc1NC(=O)CCN1C(=O)c2ccccc2C1=O	-5.3%	-1.4%	-11.3%	-0.4%
COc1ccc2c(c1)cc(C(=O)N[C@H](C(=O)N1CCC(C(=O)O)CC1)C(C)C)n2C	1.8%	7.08µM*	-2.2%	-3.3%
C=CCCC(=O)Nc1nc(C)c(-c2csc(Nc3cccc(OC)c3)n2)s1	3.4%	5.2%	-6.5%	4.9%
CCC(C)(C)NC(=O)C(c1ccccc1F)N(Cc1ccco1)C(=O)Cn1nnc2ccccc21 (stereo unspecified)	-19.3%	6.2%	-12.9%	10µM*
COCCCNc1nc2ccccc2nc1NS(=O)(=O)c1ccc(Cl)cc1	-8.5%	-2.9%	2.3%	14.1µM*
Cc1cn(C(=O)c2ccccc2)c(=S)n1-c1ccc(Br)cc1	-3.8%	0.7%	u	15.8µM*
O=C(O)c1ccc(NCc2cccc(Br)c2)cc1	1.1%	0.3%	4.2%	10µM*
COCCCNc1oc(/C=C/c2ccccc2)nc1C#N	-9.0%	15.8µM*	u	14.8%
O=C(c1cn(-c2ccccc2)nc1-c1ccc(Br)cc1)N1CCOCC1	-1.9%	1.2%	6.9%	11.2µM*
O=C(c1cn(-c2ccccc2)nc1-c1ccc(F)cc1)N1CCCCC1	0.9%	-1.0%	5.1%	15.8µM*
COc1ccc(C)cc1NC(=O)C1CCN(S(=O)(=O)c2c(C)noc2C)CC1	10.2%	-0.4%	-5.5%	8.6%
CC12CCC(C(=O)N3CCc4ccccc43)(CC1=O)C2(C)C (stereo unspecified)	6.1%	-5.4%	-20.3%	14.1µM*
Cc1cccc(-n2cnc(C(=O)O)c2)n1	1.8%	0.2%	-0.5%	14.1µM*
CCOC(=O)C(C)NC(=O)C(NC(=O)C1CCC(CC)CC1)C(C)C (stereo unspecified)	x	x	-15.1%	-2.6%
O=C(CSc1nc2ccccc2o1)Nc1nc(-c2ccccc2)cs1	-1.2%	-4.0%	7.9%	15.8µM*
CN(C)c1oc(-c2ccccc2F)nc1C#N	-4.1%	-2.9%	9.1%	0.0%
NC(=O)[C@@H]1CC2(CC(c3cccc(NC(=O)CC(c4ccccc4)c4ccccc4)c3)=NO2)CN1C(=O)COc1ccc(Cl)cc1 (stereo partly specified)	6.2%	35.5µM*	10.0%	-0.7%
C#CCOCCOCCOCCNc1nc(N2CCN(C(=O)[C@H](CCC(=O)O)n3cc(C(N)CO)nn3)CC2)nc(N2CCN(C(=O)[C@H](CCC(=O)O)n3cc(C(N)CC(C)C)nn3)CC2)n1 (stereo partly specified)	1.7%	17.8µM*	8.7%	-33.7%
O=C(NCc1ccco1)/C(=C/c1ccc(Br)cc1)NC(=O)c1ccco1	1.2%	12.6%	-10.5%	-0.9%
O=C(OCc1cc([N+](=O)[O-])cc2c1OCOC2)c1cccnc1SC(F)F	14.5%	4.4%	4.1%	4.8%
O=c1c(O[C@@H]2O[C@H](CO)[C@H](O)[C@H](O)[C@H]2O)c(-c2ccc(O)c(O)c2)oc2cc(O)cc(O)c12	1.0%	x	u	-4.8%
O=C(COC(=O)c1ccccc1NCCO)NCCc1ccccc1	-5.7%	6.0%	u	-3.8%
SMILES	Eya2 inh	AT treatment	N370S GC	Mito fusion yeast
COc1ccc(NC(=O)c2ccccc2[N+](=O)[O-])cc1	-7.4%	3.9%	-1.9%	3.1%
CCOC(=O)c1c(-c2ccc(-c3ccccc3)cc2)csc1NC(=O)CCN1CCOCC1	-2.4%	9.7%	x	10µM*
CN1CCN(NC(=O)c2cc(S(=O)(=O)N3CCOCC3)c(Cl)cc2Cl)CC1	-8.6%	2.8%	-3.1%	-3.8%
COC1=C(OC)C(=O)c2ccccc2C1=O	u	x	1.9%	25.9µM*
CC1CCN(C2=C(NS(=O)(=O)c3ccccc3)C(=O)c3ccccc3C2=O)CC1	1.8%	-19.3%	28.5%	u
CS(=O)(=O)c1[nH]nc(-c2cccc(Cl)c2)c1C#N	2.9%	39.8µM*	1.8%	-1.4%
Nc1cccc2c1C(=O)N(Cc1cccc(Cl)c1)C2=O	-4.5%	24.8%	17.5%	0.2%[9.22 µM]
CCOc1ccc(NS(=O)(=O)c2ccc(C(=O)NCCCN3CCOCC3)cc2)cc1	-2.9%	20.2%	-4.0%	-0.3%
Cc1cc(=O)cc(C)n1-c1ccc(Br)cc1	9.6%	-4.6%	1.3%	1.7%
Cn1c(SCCN2CCCCC2)nnc1-c1ccccc1Br	4.6%	4.3%	1.7%	2.0%
COc1cc2c(c(O)c1OC)-c1c(cc(OC)c(OC)c1OC)C[C@@H](C)[C@@H](C)C2	-3.4%	20µM*	0.8%	u
COc1ccc(/C=N/NC(=O)c2[nH]nc3c2CCc2ccccc2-3)cc1OC	-13.2%	-8.3%	-0.1%	7.5%
CCCCc1ccc(S(=O)(=O)Nc2ccc(C)c(NS(C)(=O)=O)c2)cc1	-7.8%	u	20.5%	7.5%
O=C(Nc1cc(Sc2ccccn2)cc([N+](=O)[O-])c1)c1cccc(Cl)c1	-3.0%	x	18.6%	15.8µM*
O=C(O)COc1ccccc1Cc1ccccc1	-15.3%	3.9%	7.2%	-0.2%
Cc1ccc(CN(CC(O)COc2cccc3[nH]cc(C)c23)C(C)(C)C)cc1 (stereo unspecified)	-7.2%	1.0%	u	5.62µM*
C#CCOCCOCCOCCNc1nc(N2CCN(C(=O)[C@H](CCC(=O)O)n3cc(C(N)CO)nn3)CC2)nc(N2CCN(C(=O)[C@H](CCC(=O)O)n3cc(C(N)CO)nn3)CC2)n1 (stereo partly specified)	7.5%	0.0%	-3.1%	-8.9%
COc1ccc(-c2csc(-n3ncc(C(=O)O)c3C(F)(F)F)n2)cc1	5.4%	39.8µM*	-2.5%	27.5%
Cc1ccc(NC(=O)CN(C)Cc2cc(=O)n3ccsc3n2)cc1	21.2%	12.6µM*	14.5%	0.1%
COc1cccc(C(=O)NC(Cc2ccccc2)c2ccc3c(c2)OCCCO3)c1 (stereo unspecified)	-0.1%	1.5%	-17.2%	4.8%
CCN1/C(=C/C=C/C=C/c2sc3ccccc3[n+]2CC)Sc2ccccc21	-6.9%	31.6µM*	-21.1%	u
CC(OC(=O)CCN=C1NS(=O)(=O)c2ccccc21)C(=O)N(C)c1ccccc1 (stereo unspecified)	11.1%	-4.7%	-1.1%	-0.3%
CCn1ncc(Br)c1C(=O)Nc1sc2c(c1C(N)=O)CCC2	4.0%	1.2%	13.9%	20µM*
CC(C)CN(CC(C)C)CC(O)COc1ccccc1Br (stereo unspecified)	-3.8%	20µM*	-22.5%	-5.1%
C[C@]12CC[C@@H]3c4ccc(O)cc4CC[C@H]3[C@@H]1CC[C@@H]2O	-2.9%	-5.3%	11.6%	23.1µM*!
CCCCC(=O)OCC(=O)Nc1ccc(OC(F)F)cc1	11.3%[15.4 µM]	17.2%	-15.0%	1.3%
COc1cc(O)c(CCC(=O)c2ccc(OC)c(OC)c2)c(OC)c1	3.6%	0.3%	-7.5%	-1.7%
Cc1ccc(/C=C/C(=O)Nc2nccs2)o1	15.3%	-7.2%	-3.5%	-1.8%
C/C=C(/C)C(=O)Nc1cccc(C2=NOC3(C2)C[C@H](C(N)=O)N(C(=O)c2ccc(Cl)cc2)C3)c1 (stereo partly specified)	1.6%	0.0%	-9.4%	14.1µM*
